Data taken from the supplement of paper PMC12636033.
± gives the standard deviation of the averaged measurements. Over roughly 33,000 sequences, “E-score (rank enrichment, -0.5 to 0.5)” has its median near -0.0068; the highest 2% begin near 0.24. The sample as a whole holds a higher share of the highest values than the screen did.

Tested on: muMax20 (Max(13-93) K31hArg/K57hArg, M65Nle)
Experiment: PBM 8-mer E-score (E-score (rank enrichment, -0.5 to 0.5)); higher = stronger preferential binding
Description: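 Protein binding microarray (universal PBM chip covering all 10-mers in fixed probe flanks) with chemically synthesized human Max(13-93) bHLH-LZ analogs (not full-length Max) bearing noncanonical residues (hArg, Tha, Aib, Nle at 65) and aromatic Cys staples. Read-out per 8-mer (and its reverse complement): E-score (rank-based enrichment, -0.5 to 0.5) and Z-score of median probe intensity.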

Point of comparison: ACTAATAC, “PBM 8-mer E-score” value 0.158 ± 0.089. Against it:
- CATCTATA — higher, 0.278 ± 0.013
- GATATGTA — within error, 0.103 ± 0.057
- AAACGAGT — lower, 0.044 ± 0.013
- AGTGTGAT — within error, 0.125 ± 0.043
- CGTATAGA — within error, 0.0652 ± 0.077
- AAGGTTAT — lower, -0.0312 ± 0.054
- CACGGTTA — within error, 0.00552 ± 0.11
- TCGGAACA — lower, -0.0705 ± 0.069
- CAGTGGCC — lower, -0.25 ± 0.067
- CAGAGCCA — lower, -0.17 ± 0.01
- AGCTGGGC — lower, -0.0998 ± 0.075
- ACCACAGG — lower, -0.113 ± 0.031
- GCACTTGA — lower, -0.0604 ± 0.011
- TGCTCGAA — within error, 0.069 ± 0.0081
- ACCCAGTG — lower, -0.0911 ± 0.074
- ACTATGTG — within error, 0.109 ± 0.069
- AATATGGT — within error, 0.095 ± 0.017
- AATATGGC — within error, 0.24 ± 0.07
- AATATGTC — lower, 0.0382 ± 0.013
- AATATGTG — within error, 0.28 ± 0.094
- AATATGGA — within error, 0.156 ± 0.017
- CAGTTAGG — within error, 0.0928 ± 0.049
- GATGCTAA — lower, -0.0557 ± 0.067
- GCGTCGAC — lower, -0.038 ± 0.027
- CATAAGAG — within error, 0.0912 ± 0.02
- GATGCTGC — lower, -0.0878 ± 0.08
- CGCCCTGA — lower, -0.0272 ± 0.05
- ATAATCGG — within error, 0.137 ± 0.011
- ATAAAGTG — within error, 0.0933 ± 0.062
- GTAAAGTA — within error, 0.284 ± 0.074
- CTAAAGTA — lower, 0.00517 ± 0.053
- ATAAAGTC — within error, 0.239 ± 0.082
- ATAAAGTA — within error, 0.228 ± 0.048
- CTAAAGTC — lower, -0.208 ± 0.11
- CAAATGGA — lower, -0.0819 ± 0.12
- AAAATGGG — lower, -0.088 ± 0.024
- AAAATGGA — higher, 0.298 ± 0.036
- AGGCTATG — lower, -0.0609 ± 0.077
- ATTCAGCA — within error, 0.076 ± 0.071
- TAATCGTA — within error, 0.162 ± 0.0019
- AAATCAAT — within error, 0.192 ± 0.01
- AAATCAAA — higher, 0.2624 ± 0.00016
- CAATCGTA — within error, 0.18 ± 0.038
- AAATCAAG — within error, 0.141 ± 0.028
- AAATCGTA — within error, 0.248 ± 0.024
- ATGTGTCC — lower, 0.0398 ± 0.026
- TGAGAACA — within error, 0.115 ± 0.095
- ACAACGAC — lower, 0.0368 ± 0.017
- ATATGATA — within error, 0.273 ± 0.081
- ACATGATA — within error, 0.197 ± 0.045
- GCATGATA — within error, 0.249 ± 0.015
- GTATGAGA — within error, 0.161 ± 0.072
- CCATGATA — within error, 0.0877 ± 0.047
- GGATGATA — within error, 0.0453 ± 0.067
- ATATGATG — within error, 0.193 ± 0.013
- CTATGATA — lower, -0.0149 ± 0.015
- GTATGATA — higher, 0.323 ± 0.069
- ACGGTGCG — lower, -0.17 ± 0.023
- CTACTTAA — within error, 0.09273 ± 0.00059
- CGAGTGTC — lower, -0.179 ± 0.053
- CTTTGATC — lower, -0.09609 ± 0.0009
- AAGAGACC — within error, 0.0547 ± 0.019
- CCGAGTAA — lower, -0.0803 ± 0.014
- GAACGGAA — lower, -0.0438 ± 0.095
- CTTAATAC — within error, 0.214 ± 0.041
- ATTAATCG — within error, 0.0839 ± 0.061
- GTTAATAA — within error, 0.227 ± 0.066
- ATTAATAA — higher, 0.274 ± 0.0099
- ATTAATGG — within error, 0.0317 ± 0.074
- CTTAATAA — within error, 0.0902 ± 0.011
- ATTAATAC — within error, 0.266 ± 0.021
- CTGAATAC — lower, -0.0332 ± 0.1
- ATGAATAG — within error, 0.172 ± 0.08
- ATTAATAG — within error, 0.255 ± 0.09
- ATGAATAC — within error, 0.248 ± 0.057
- AGATTGCT — lower, -0.0246 ± 0.009
- GGATAGAA — within error, 0.123 ± 0.013
- AACTCCCG — lower, -0.034 ± 0.042
- GGAATCGA — lower, -0.191 ± 0.065
- GCGACTAC — lower, -0.0421 ± 0.049
- ACAAACCC — within error, 0.11 ± 0.054
- GGGTGGTA — within error, -0.00184 ± 0.074
- ACTAGAGG — within error, 0.113 ± 0.047
- ACATGCGT — within error, 0.243 ± 0.13
- ACATGCAT — within error, 0.294 ± 0.053
- TCATGCAA — higher, 0.277 ± 0.021
- ACATGCGG — within error, 0.00547 ± 0.099
